In assay [1] the target is Sphingosine kinase 1 (Homo sapiens) (UniProt Q9NYA1). The settings on record: at 1 µM.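 Further: mean SPHK1 inhibition value reported from the GSK PKIS kinase panel screen.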
Assay [2] has as its target T1, Sphingosine kinase 2 (Homo sapiens) (UniProt Q9NRA0).
T1 sequence (whole entry): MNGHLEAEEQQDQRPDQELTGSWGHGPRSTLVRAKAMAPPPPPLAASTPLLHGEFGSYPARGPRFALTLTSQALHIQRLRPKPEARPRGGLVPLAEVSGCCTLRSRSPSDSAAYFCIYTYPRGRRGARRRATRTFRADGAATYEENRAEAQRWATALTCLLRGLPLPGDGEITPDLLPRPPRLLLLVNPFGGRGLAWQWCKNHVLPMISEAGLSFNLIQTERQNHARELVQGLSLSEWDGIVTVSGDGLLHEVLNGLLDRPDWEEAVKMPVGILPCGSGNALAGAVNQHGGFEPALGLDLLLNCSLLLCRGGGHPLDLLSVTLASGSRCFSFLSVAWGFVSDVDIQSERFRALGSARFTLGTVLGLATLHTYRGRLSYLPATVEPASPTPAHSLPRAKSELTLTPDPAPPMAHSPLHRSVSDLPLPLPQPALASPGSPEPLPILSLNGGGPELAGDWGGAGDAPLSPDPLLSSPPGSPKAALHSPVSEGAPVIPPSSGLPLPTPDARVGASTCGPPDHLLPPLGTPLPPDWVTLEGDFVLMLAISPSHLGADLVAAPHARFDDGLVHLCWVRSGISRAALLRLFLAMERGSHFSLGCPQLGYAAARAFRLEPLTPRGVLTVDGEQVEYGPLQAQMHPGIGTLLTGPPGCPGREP
The settings on record: at 0.1 µM.

Assay [3] concerns the target T1, Sphingosine kinase 2 (Homo sapiens). The settings on record: at 1 µM.
The target of assay [4] is Casein kinase II subunit alpha (Homo sapiens) (UniProt P68400). The settings on record: at 0.1 µM.
Sequence of Casein kinase II subunit alpha (Homo sapiens) (P68400 whole entry, looked up): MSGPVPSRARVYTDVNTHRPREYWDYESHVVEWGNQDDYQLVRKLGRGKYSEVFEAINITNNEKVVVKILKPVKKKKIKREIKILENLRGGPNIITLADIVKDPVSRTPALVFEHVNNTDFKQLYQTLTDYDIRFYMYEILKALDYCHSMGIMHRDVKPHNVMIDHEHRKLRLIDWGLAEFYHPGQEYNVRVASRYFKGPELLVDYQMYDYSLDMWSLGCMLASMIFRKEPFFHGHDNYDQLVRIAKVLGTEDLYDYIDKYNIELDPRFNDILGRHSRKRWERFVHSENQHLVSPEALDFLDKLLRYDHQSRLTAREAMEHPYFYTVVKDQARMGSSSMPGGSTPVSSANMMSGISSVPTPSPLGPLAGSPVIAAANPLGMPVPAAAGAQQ
The target is the same in assay [5]. The following applies: at 1 µM.
Assay [6] concerns the target T2, Inhibitor of nuclear factor kappa-B kinase subunit alpha (Homo sapiens) (UniProt O15111).
T2 sequence (whole entry): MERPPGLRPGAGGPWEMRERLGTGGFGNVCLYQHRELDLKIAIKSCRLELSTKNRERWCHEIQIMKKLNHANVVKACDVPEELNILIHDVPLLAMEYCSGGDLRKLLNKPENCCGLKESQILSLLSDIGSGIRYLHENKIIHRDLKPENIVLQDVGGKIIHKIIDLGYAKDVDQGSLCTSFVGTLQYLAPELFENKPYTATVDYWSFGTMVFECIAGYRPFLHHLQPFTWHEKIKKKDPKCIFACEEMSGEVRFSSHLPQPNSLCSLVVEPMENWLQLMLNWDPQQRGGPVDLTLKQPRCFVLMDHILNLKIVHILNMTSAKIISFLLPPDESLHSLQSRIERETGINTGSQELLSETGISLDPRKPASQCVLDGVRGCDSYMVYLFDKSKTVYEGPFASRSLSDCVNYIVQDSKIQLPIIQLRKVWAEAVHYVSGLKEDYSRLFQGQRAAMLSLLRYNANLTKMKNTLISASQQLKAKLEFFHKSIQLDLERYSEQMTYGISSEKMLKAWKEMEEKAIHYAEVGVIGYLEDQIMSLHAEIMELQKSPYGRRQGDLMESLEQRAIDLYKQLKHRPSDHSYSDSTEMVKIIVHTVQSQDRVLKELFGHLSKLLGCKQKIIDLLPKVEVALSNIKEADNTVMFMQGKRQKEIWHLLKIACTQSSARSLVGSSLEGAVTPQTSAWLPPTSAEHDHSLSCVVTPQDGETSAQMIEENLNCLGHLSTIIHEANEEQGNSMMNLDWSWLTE
The settings on record: at 0.1 µM.

The target in assay [7] is T2, Inhibitor of nuclear factor kappa-B kinase subunit alpha (Homo sapiens). The following applies: at 1 µM.
In assay [8] the target is T3, Inhibitor of nuclear factor kappa-B kinase subunit beta (Homo sapiens) (UniProt O14920).
T3 sequence (whole entry): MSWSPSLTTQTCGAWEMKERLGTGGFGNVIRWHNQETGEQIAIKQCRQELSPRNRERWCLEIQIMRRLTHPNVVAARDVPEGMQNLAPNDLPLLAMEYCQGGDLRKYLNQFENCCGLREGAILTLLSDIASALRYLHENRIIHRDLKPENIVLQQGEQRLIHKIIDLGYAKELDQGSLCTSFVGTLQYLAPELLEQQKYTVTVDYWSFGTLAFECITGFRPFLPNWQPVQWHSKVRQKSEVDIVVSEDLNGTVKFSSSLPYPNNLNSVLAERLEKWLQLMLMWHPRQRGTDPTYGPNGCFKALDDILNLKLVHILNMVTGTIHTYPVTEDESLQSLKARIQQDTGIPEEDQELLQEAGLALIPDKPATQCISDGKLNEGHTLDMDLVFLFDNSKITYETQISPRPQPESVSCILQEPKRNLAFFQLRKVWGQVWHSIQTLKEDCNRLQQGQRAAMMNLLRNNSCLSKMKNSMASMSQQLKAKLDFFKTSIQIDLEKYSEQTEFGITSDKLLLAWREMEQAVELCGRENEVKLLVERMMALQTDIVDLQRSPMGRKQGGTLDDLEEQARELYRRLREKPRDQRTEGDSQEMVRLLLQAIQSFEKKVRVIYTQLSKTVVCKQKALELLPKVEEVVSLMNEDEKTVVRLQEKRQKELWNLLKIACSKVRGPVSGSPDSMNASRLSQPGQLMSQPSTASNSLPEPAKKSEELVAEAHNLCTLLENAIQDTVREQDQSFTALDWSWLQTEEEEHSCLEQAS
The following applies: at 0.1 µM.

Assay [9] has as its target T3, Inhibitor of nuclear factor kappa-B kinase subunit beta (Homo sapiens). The settings on record: at 1 µM.
Assay [10] concerns the target T4, Inhibitor of nuclear factor kappa-B kinase subunit epsilon (Homo sapiens) (UniProt Q14164).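 Further: mean inhibition of IKKε reported, from the GSK PKIS dataset.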
T4 sequence (whole entry): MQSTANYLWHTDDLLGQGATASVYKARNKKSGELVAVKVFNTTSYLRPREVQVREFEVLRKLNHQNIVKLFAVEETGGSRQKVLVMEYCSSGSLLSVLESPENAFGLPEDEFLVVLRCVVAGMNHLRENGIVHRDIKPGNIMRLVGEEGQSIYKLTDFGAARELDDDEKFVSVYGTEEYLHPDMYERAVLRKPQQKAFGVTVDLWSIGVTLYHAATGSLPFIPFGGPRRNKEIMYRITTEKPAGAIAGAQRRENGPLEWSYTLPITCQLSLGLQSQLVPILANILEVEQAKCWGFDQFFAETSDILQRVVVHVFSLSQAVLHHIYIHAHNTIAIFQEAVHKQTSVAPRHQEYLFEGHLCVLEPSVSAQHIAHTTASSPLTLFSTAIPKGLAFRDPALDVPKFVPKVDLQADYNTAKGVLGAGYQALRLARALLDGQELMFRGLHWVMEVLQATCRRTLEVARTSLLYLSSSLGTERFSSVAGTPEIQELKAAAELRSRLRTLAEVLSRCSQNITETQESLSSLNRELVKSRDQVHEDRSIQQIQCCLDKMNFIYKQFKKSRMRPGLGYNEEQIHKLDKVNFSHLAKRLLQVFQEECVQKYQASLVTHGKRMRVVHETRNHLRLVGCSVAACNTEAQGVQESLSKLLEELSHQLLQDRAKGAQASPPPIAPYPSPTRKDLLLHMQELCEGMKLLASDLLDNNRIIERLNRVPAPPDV
The settings on record: at 0.1 µM.

Sequence of Sphingosine kinase 1 (Homo sapiens) (Q9NYA1 whole entry): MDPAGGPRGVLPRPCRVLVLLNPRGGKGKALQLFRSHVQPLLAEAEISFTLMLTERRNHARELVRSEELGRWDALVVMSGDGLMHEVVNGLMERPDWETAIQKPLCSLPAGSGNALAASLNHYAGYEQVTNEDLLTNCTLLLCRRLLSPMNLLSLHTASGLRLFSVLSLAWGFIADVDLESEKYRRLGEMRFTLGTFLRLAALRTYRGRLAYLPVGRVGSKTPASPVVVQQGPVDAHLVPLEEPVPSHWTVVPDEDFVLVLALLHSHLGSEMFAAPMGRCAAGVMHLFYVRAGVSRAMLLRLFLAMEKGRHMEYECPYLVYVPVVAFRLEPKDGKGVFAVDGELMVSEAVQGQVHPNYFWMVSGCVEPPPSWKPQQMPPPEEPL

The term inhibition denotes the relative decrease from the control value, in per cent. As for `COc1cc(C)c(NC(=O)CN(C)C)cc1Nc1nc(Nc2cccc(F)c2C(N)=O)c2cc[nH]c2n1`, the inhibition in assay [1] was -1.23%; in [2] it was -0.13%; in assay [3], -0.4%; in [4], 7.08%; in [5], 35.5%; in [6], 0.92%. Besides, the inhibition was -6.41% in [7], 0.16% in assay [8], -5.7% in assay [9] and 1.27% in assay [10].
As to `COc1cc2c(cc1Nc1nc(N3CCc4ccccc43)c3cc[nH]c3n1)N(C(=O)CN(C)C)CC2`, the inhibition in assay [1] is -1.12%; in assay [2], -0.36%; in assay [3], 0.81%; in assay [4], 0.13%; in assay [5] it was -9.3%; in [6], 2.9%. In addition, the inhibition in [7] is 0.37%; in [8], 4.25%; in [9] it was -1.42%; in assay [10] it was 0.88%.
Regarding `c1cnn2ncc(-c3ccnc(Nc4ccc5c(c4)OCCO5)n3)c2c1`, the inhibition in assay [1] is -1.74%; in [2] it was 2.07%; in assay [3] it was 0.2%; in assay [4], 13.2%; in assay [5], 47.5%; in assay [6], 14.7%. The inhibition was 60.5% in assay [7], 8.92% in assay [8], 30% in [9] and 6.75% in [10].
`CS(=O)(=O)CCNCc1ccc(-c2ccc3ncnc(Nc4ccc(OCc5ccccc5)c(Cl)c4)c3c2)o1`: the inhibition in assay [1] was 2.51%; in assay [2], 1.2%; in assay [3], -1.85%; in [4] it was -1.12%; in assay [5], 1.71%; in [6] it was -2.26%. Further, the inhibition in assay [7] is 2.45%; in [8], -1.73%; in assay [9], 0.03%; in [10] it was 0.17%.
With `CCn1c(-c2nonc2N)nc2c(C#CC(C)(C)O)nc(OC[C@@H](N)c3ccccc3)cc21`, the inhibition in assay [1] is 2.57%; in [2], -1.25%; in [3], -2.35%; in assay [4], 0.95%; in [5], 1.36%; in assay [6] it was 4.77%. For the same molecule, the inhibition in assay [7] was 2.26%; in [8], -2.58%; in assay [9], -1.93%; in [10], 0.47%.
Turning to `COc1cc2ncn(-c3cc(OCc4ccccc4Cl)c(C(N)=O)s3)c2cc1OC`, the inhibition was -2.81% in [1]; 5.21% in assay [2]; -4.96% in [3]; 2.2% in [4]; 9.54% in [5]; -1.84% in [6]. For the same molecule, the inhibition was found to be 5.14% in assay [7], 1.96% in assay [8], 1.01% in assay [9] and 0.65% in [10].
As for `CS(=O)(=O)CCNCc1ccc(-c2ccc3ncnc(Nc4ccc(OCc5cccc(F)c5)c(C(F)(F)F)c4)c3c2)o1`, the inhibition in assay [1] was -2.4%; in assay [2], 0.03%; in assay [3], 0.79%; in [4], 3.22%; in assay [5], 5.65%; in [6], 7.6%. The inhibition in assay [7] was found to be 5.45%; in assay [8], 5.87%; in assay [9] it was 5.15%; in [10], 5.42%.
In the case of `NS(=O)(=O)c1cccc(-c2ccc3c(NC(=O)C4CC4)n[nH]c3c2)c1`, the inhibition in assay [1] was 2.86%; in [2] it was 0.74%; in assay [3] it was -0.18%; in assay [4], 0.11%; in [5], -0.44%; in assay [6] it was 11.4%. For the same molecule, the inhibition in assay [7] is 5.2%; in assay [8] it was -0.49%; in assay [9], -1.55%; in [10] it was -4.07%.

(Values after ChEMBL document CHEMBL1961873, “Compounds: GSK PKIS; Assays: Nanosyn kinase panel” (2012).)
